Measured values taken from PubChem BioAssay AID1508600 (Functional Genomics Laboratory (NCATS/FGL), 2020).
Among all 53,000 sequences or so, about 3,700 (7%) were called active. This is one part of a sample in which actives are shown more often than they occur. Values without a mark were called inactive.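 The calls were made as follows: active = gene knockdowns whose robust z-score for IL-1 alpha signal is at least 2 or at most -2, so actives lie on both sides; inactive = the rest.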

Test: Components of the Cytosolic LPS Sensing Pathway: Gene Identification via Genome-wide siRNA Screen;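 also: robust z of the log signal after scaling to non-targeting control siRNA wells of the plate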
Details: RAW264.7 macrophages, IL-1a HTRF, actives lie on both sides, screened at 100 nM (by protocol), cells primed 5 h with Pam3CSK4 first
Outline: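 Supernatant IL-1a by HTRF from RAW264.7 cells primed with Pam3CSK4 (5 hours) and transfected with LipidA (24 hour) after 48h siRNA knockdown at 100 nM; cell viability checked with CellTiter-Glo.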

Sequence	z-score
CCAAGCAUUAUGAGAUGCUTT against Sec23b	0.749
GGAGAAAGCCAAAUUUAACTT against Slc17a6	0.103
CCUUAGUAUGUAUGUGGUATT against Map10	-2.65 (active)
GGUUGUUAUGGUCUCAUAUTT against Lrrc40	-0.62
GGGCUACUAUUCAUUGAUCTT against 4930550L24Rik	1.94
GGGUAUCAGUGCCUUCCUGTT against Acads	-1.05
GCAAGACACUUGAUAACUCTT against Znrd1as	2.34 (active)
GCUCGAUGUGAACUGCUAGTT against Ankrd9	2.12 (active)
GAUACUUGGCUCCUAGAAGTT against Olfr803	-1.22
GGCAUCUUCAUGUACUUGCTT against Olfr1445	1.5
GGAUCUUGGAUAAAGUGUGTT against Gpr180	1.73
GGUGGAGAAAUCUGCUAAUTT against Lta4h	1.99
GCUUUAAACUGAGUGAUAATT against Zfp451	-0.564
CGAGUGUUUGGACAACAAUTT against Ldlr	0.391
GCCCUCCUUAUAGCUUAAUTT against Asic3	-2.2 (active)
GCAGUGUCGCAUUACAUCGTT against Sec16a	3.45 (active)
CCCUCAAGGCUGAUAAACATT against Il17b	-2.26 (active)
GCCACGACAACAAAUCCCATT against Lbr	-2.62 (active)
GCUAGAUAAACUCUCUCAATT against Cxcr5	0.73
GGAACAGCGGCUAACUUAUTT against Asic4	1.4
GGUAAACUUGACAAUAGGATT against Zc3h14	-0.512
GGACAUAAUCAAAGACAUCTT against Ddc	1.15

Sequence	z-score
GGUUAAGUCCCUAGGACAUTT against Blzf1	0.998
GCAAUGUGACCAAGACAAUTT against Prelid1	0.739
GGGUAGUUAUGACUAAAUUTT against Etl4	1.31
GGAAAUCAACAGCUCACAUTT against B3gnt9	-0.327
CCCUCACAGUAACCUGUCGTT against Espl1	-2.56 (active)
GGCUGUCAUCCAAGAACUUTT against Mtcp1	0.176
CGCUCUAGGAAAACAAUGUTT against Klb	-0.614
GGUGGCUCAGAAAUCCUAUTT against Rbpjl	-0.206
CCCAGAUGAACAAAUGACCTT against Tceanc	0.582
CCGCUACCUUAAGCACCUATT against Terf2ip	0.231
CCUCACAAAGCACAAUAUCTT against Sntg1	-1.46
GCACAACCAUAAUUCCAAATT against Olfr828	-0.343
GGCUUUGUGGACUUAAUUATT against Cyb5r2	-1
GGUCAAGAGUGCAUUCAAATT against Olfr1445	0.266
GCUAAGAAGAGGAUUCCAATT against Spag1	-0.579
GGAAGAAAAGACUUAUCGUTT against Jkamp	-0.663
GAUGUUCUUUGUCCACAUGTT against Olfr666	-0.325
GCUAAAAGGUAAGUACUUCTT against Lncpint	0.981
GAUAUAAAGCCUUCAACACTT against Olfr912	-1.48
GGAUCAAGUGGCUGAUUUGTT against Ube2t	-0.457
GGGAUACUUUUUAUUCAGGTT against Nmu	-0.0461
GGAUUUUCGAUUCUCUUACTT against Glg1	2.25 (active)

Sequence	z-score
CGACAACAAUCUGGCCUAUTT against Ap2s1	2.09 (active)
GCUACUGCAGUAUACAUUGTT against Olfr869	2.21 (active)
GGAAGAGUUGGAAAUUUACTT against Gdpd3	-0.166
GGGCAUUUCUUCAGCUAAUTT against Tfec	-1.04
GGAUUUGCCUACACAUAUGTT against Nqo1	0.362
GGACAUAGCAUCUUCACUUTT against Mpp3	-1.31
GGAGUUUGGUAAAAUUGACTT against Dhrs7	-1.7
GGGAGCUGAACACAAACACTT against Trav3-3	0.191
GGAUAUUGUCUUUGUAGAATT against Kap	-0.565
GCUGUGUAGCAUUUUAACATT against Ank2	-0.0376
CGAAGAGAAGUUAUUUGUATT against Mrps23	1.19
GCUACUUGUUGAGACCCAATT against Esr1	-0.616
GGCUUUUGAAAAGUUCACATT against Rnf32	-2.05 (active)
GCAAGGAGGUCCAACUAAGTT against Fzd8	0.239
GGACUUUUACCAGUUCUCCTT against Ece2	-2.43 (active)
CCUCUUCUGCGCGGAUUUGTT against Ffar4	0.708
GGCCCUUGUUUAAAGCCAUTT against Asns	0.0954
GGGCUAUCUUCUGAUUGGCTT against Zp3r	-2.45 (active)
CCGAGAACUACCUGUGUAATT against Unc119b	0.266
GCUGAGAAUCGUUUAAAUGTT against Ugt2a3	0.00662
GCAAACAUGUCAAGUCCGATT against Actl6b	1.07
GCUCCUAAUGAAAUGGUUUTT against Kif2a	1.41

Sequence	z-score
GCCAUUCACGACCCACUACTT against Olfr1095	-0.102
GGAGUUUCCAUCACGAAGATT against Bmp4	0.574
GCUGAGACCCAGAUGCAAUTT against Mal	0.858
GGUGGUUACCAUCUUACUUTT against Trhr	0.532
GGUACACUGGUAUACGUAUTT against Samd9l	-1.45
GGGAGUCCUGAAGGACUACTT against Lgmn	-0.0947
GGGCUCUACUAUUUUUUUUTT against Polh	-2.68 (active)
CGAGAAUAUGUGAGAGCUUTT against Dcaf13	-0.793
GUACUAGUGGUGACUGCAUTT against Olfr462	-0.0789
GGGAAAGUUUCUGCAUUCUTT against Lce1d	2.07 (active)
GGUGGACAGGAGAAAGGAATT against Npy6r	-0.578
GGUGCACACCAAUGUUCUGTT against Efemp2	2.03 (active)
GGAACAAUGCUCAAUUUUUTT against Rfc1	1.63
CCUUCUUCUUACUGAUAAUTT against Olfr1276	-0.471
GGUCCUUGUACAACCACCCTT against Acd	0.516
GGCCAUAACACAAAUGUAGTT against Prpf4	0.554
GUAUUUUACACUCUUGUGGTT against Olfr898	-2.31 (active)
GCUGCUUUCUUUGGAGGACTT against Olfr484	2.27 (active)
GGAGUAUAACUAUGGCUUCTT against Mvb12a	0.689
GGAAAAUGUCCGUAAAAGGTT against Dtx2	0.196
GGAAAUGAAGCAUCUGUAUTT against Txnip	-2.3 (active)
UGUACUGAUACAUACUUCCTT against Olfr1249	-0.487

Sequence	z-score
GGAUCUAAAGGUGAGUCAATT against Dcaf12l1	-0.388
CGCAGAUAAUAUCUUUGUCTT against Olfr461	0.389
GCUCCGGAACAGAUAAAACTT against Kat14	-0.485
GCUGGGUCCACAUGAAUCATT against Sucnr1	2.7 (active)
GGUGUUUAAGGAUGAACAATT against L3mbtl3	0.104
GCUGGACAUCGACUUUGGATT against Prnd	-1.54
GCAUAAAGCAGUCAUGCUUTT against Gskip	-0.989
CCUAAAGAAGGUCUAUGCCTT against Tmbim6	-0.0538
GCUCUGCUGUGUUAUAUGGTT against C330011M18Rik	0.144
GGAUGUUCAACCUAAACGATT against Ferd3l	-0.347
GGGACACUAGAAGUAGGGATT against Pramel4	0.299
CCAUUGACUUACUUCUAAGTT against Gimap6	0.58
CCUUCAAGUACUUUCUCCGTT against Dcakd	1.22
UGGCCUGAUCAUGAACAGUTT against S100a7a	1.21
GCUUCAUGGAUGCAAUUGATT against Adhfe1	-0.659
GGCAAUUUGGAUACCAGGATT against Zfp24	-0.563
GGAGAUUGGAUCCCGAAACTT against Pxn	-0.431
GGGAAUUUAAUUUUUCGUGTT against Sfn	-0.642
GCCUUGGCUGAAACUCUCATT against Cybb	0.612
